Results published in PubChem BioAssay.
Values joined by “and” are separate entries in the source; they are usually repeats but may differ in a detail not shown here. Identical values can stand only once. Unmarked numbers belong to inactive results. For some of these results: Entries with a potency or affinity are not part of this list. Active and inactive are the calls of the source. Unless noted, no rule for the calls is given here.

Experiments:
[1] = antimalarial activity against Dd2 strain (AID 2302;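 active = growth inhibition above 50% at the single 2 µM test dose, taken to imply half-maximal potency below 2 µM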;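 also: 0% = DMSO untreated growth and 100% = chloroquine plus artemisinin killed control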); settings: P. falciparum Dd2 in RBCs, LDH growth readout, 72 h; at 2 µM; stronger effect = higher value
[2] = HepG2 cytotoxicity, primary screen, cytotoxicity control for P. falciparum antimalarial project, cell-based, ATP luminescence (AID 2303;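 active = inhibition above 50%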;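 also: 0% = DMSO wells and 100% = digitonin-killed cells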); settings: HepG2 viability, 24-48 h, at 10 µM, stronger effect = higher value
[3] = biological target: L-lactate dehydrogenase (Plasmodium falciparum (isolate CDC / Honduras)) (UniProt Q27743); experiment: PfLDH activity inhibition – cell lysate, 3D7 strain, counter-screen for P. falciparum growth inhibition project (AID 2304);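 also: 0% = vehicle and 100% = reference inhibitor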; settings: P. falciparum 3D7 crude extract, LDH APAD/NBT absorbance; at 2 µM; stronger effect = higher value
L-lactate dehydrogenase (Plasmodium falciparum (isolate CDC / Honduras)), sequence (Q27743 whole entry, looked up): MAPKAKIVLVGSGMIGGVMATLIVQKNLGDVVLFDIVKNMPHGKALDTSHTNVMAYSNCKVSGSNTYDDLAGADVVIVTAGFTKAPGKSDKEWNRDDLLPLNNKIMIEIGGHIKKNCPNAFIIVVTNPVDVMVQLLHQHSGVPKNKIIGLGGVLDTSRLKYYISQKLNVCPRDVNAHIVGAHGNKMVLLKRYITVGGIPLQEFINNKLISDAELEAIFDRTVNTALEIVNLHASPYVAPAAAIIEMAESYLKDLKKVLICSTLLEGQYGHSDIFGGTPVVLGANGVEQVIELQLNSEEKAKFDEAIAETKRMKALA

[4] = inhibition of 3D7 malaria parasite growth – strain 3D7 (AID 2306);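 also: 0% = DMSO wells and 100% = chloroquine plus artemisinin control wells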; settings: P. falciparum 3D7 erythrocytic growth, LDH absorbance, 72 h; at 2 µM; stronger effect = higher value
[5] = biological target: Calcium-dependent protein kinase 1 (Plasmodium falciparum (isolate 3D7)) (UniProt P62344); experiment: PfCDPK1 kinase inhibitors, biochemical, TCAMS library (AID 1159585; cut-off not given, nearly all actives have IC50 up to about 0.98 µM;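 also: inhibitors leave more ATP so luminescence rises with inhibition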); settings: recombinant PfCDPK1, Kinase-Glo ATP depletion luminescence
Calcium-dependent protein kinase 1 (Plasmodium falciparum (isolate 3D7)), sequence (P62344 whole entry, looked up): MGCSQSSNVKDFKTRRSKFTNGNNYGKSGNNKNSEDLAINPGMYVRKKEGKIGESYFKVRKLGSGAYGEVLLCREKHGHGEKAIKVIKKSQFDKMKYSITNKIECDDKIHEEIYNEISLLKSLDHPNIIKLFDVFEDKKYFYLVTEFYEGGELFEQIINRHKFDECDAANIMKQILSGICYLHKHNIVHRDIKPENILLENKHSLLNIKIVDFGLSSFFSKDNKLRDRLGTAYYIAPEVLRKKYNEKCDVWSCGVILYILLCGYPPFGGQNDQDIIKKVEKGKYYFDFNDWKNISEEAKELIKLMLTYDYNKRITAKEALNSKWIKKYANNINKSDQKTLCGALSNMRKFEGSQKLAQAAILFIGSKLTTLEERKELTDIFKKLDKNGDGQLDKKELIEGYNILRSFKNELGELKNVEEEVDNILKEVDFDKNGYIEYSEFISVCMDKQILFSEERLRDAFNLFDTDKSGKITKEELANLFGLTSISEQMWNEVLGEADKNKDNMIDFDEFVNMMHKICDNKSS

[6] = biological target: Plasmodium falciparum protein kinase 6 (PK6, PF3D7_1337100) (UniProt Q8IDW1); experiment: PfPK6 kinase inhibitors, biochemical, TCAMS library (AID 1159586); settings: recombinant PfPK6, Kinase-Glo ATP depletion luminescence
Plasmodium falciparum protein kinase 6 (PK6, PF3D7_1337100), sequence (Q8IDW1 1-305): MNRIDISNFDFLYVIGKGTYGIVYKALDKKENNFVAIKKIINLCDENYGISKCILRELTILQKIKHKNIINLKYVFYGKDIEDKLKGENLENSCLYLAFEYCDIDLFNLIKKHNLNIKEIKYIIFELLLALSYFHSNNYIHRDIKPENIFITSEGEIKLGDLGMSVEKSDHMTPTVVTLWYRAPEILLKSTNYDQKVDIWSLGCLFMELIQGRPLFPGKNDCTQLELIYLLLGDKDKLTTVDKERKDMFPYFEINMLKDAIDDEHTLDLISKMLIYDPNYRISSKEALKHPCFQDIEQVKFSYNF

[7] = biological target: Protein kinase 7 (PK7), Plasmodium falciparum 3D7 (PF3D7_0213400) (UniProt Q7YTF7); experiment: inhibition of Plasmodium PK7 catalytic activity – biochemical, TCAMS antimalarial set, Kinase-Glo luminescence (AID 1159587); settings: recombinant PfPK7, Kinase-Glo ATP depletion luminescence
Protein kinase 7 (PK7), Plasmodium falciparum 3D7 (PF3D7_0213400), sequence (Q7YTF7 1-343): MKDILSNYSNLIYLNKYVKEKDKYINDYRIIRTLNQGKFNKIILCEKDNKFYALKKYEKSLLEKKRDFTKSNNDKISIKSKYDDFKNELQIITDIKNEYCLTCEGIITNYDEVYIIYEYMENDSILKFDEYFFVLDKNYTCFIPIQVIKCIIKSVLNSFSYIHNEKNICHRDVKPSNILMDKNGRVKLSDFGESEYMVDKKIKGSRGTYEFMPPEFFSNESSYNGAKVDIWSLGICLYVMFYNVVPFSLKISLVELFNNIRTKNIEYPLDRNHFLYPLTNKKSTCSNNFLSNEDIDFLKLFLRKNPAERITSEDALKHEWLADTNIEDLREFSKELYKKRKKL

[8] = biological target: Calcium-dependent protein kinase 4 (Plasmodium falciparum (isolate 3D7)) (UniProt Q8IBS5); experiment: PfCDPK4 kinase inhibitors, biochemical, TCAMS library (AID 1159588; cut-off not given, nearly all actives have IC50 up to about 0.91 µM); settings: recombinant PfCDPK4, Kinase-Glo ATP depletion luminescence
Calcium-dependent protein kinase 4 (Plasmodium falciparum (isolate 3D7)), sequence (Q8IBS5 whole entry, looked up): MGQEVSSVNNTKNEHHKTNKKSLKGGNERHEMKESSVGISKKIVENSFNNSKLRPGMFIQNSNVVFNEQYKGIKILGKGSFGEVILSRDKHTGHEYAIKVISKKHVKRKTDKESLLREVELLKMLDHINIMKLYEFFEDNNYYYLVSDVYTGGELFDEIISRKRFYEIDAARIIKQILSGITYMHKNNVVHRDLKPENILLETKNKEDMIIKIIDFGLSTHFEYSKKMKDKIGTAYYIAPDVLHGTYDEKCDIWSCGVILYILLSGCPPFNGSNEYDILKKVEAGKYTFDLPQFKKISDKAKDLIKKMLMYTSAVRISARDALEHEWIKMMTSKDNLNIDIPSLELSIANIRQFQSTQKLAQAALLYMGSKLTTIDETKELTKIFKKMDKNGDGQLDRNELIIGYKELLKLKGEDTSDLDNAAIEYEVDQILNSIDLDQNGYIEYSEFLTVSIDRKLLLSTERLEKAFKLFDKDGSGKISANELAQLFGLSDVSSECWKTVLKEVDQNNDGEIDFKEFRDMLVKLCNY

| SMILES | growth inhibition [1] | inhibition [2] | inhibition [3] | growth inhibition [4] | outcome [5] | outcome [6] | outcome [7] | outcome [8] |
| --- | --- | --- | --- | --- | --- | --- | --- | --- |
| CN(c1cc(NC(=O)c2cccs2)ccn1)C1CCN(Cc2cccc(C#N)c2)CC1 | 69% (active) | 59% (active) | 4% | 90% (active) | inactive | inactive | inactive | inactive |
| CC(Cc1ccc([N+](=O)[O-])cc1)NCC(O)c1cccc(C(F)(F)F)c1 (centres undefined) | 92% (active) | -2% | -2% | 98% (active) | inactive | inactive | inactive | inactive |
| O=C1COc2ccccc2N1CCN1CCC(NCc2ccc(-c3cccs3)cc2)CC1 | 18% | 37% | -4% | 87% (active) | inactive | inactive | inactive | inactive |
| CC[C@H]1CN2CC[C@H]1C[C@@H]2[C@H](O)c1ccnc2ccc(O)cc12 | -4% | -3% | -2% | 94% (active) | inactive | inactive | inactive | inactive |
| O=C(CCC(=O)c1ccc2c3c(cccc13)CC2)NC1CCC(CN2CCC(c3c[nH]c4ccccc34)CC2)CC1 (centres undefined) | 13% | 34% | -1% | 96% (active) | inactive | inactive | inactive | inactive |
| Oc1ccc2[nH]cc(C3=CCN(Cc4ccccc4)CC3)c2c1 | 67% (active) | 1% | 7% | 94% (active) | inactive | inactive | inactive | inactive |
| COc1cccc(CC(C)NCC(O)c2cccc(Cl)c2)c1 (centres undefined) | 76% (active) | 7% | -1% | 85% (active) | inactive | inactive | inactive | inactive |
| O=C(/C=C/c1ccc(Cl)c(Cl)c1)N1CCC(CN2CCC(c3c[nH]c4cc(C(F)(F)F)ccc34)CC2)CC1 | 38% | 6% | -5% | 99% (active) | inactive | inactive | inactive | inactive |
| O=C(Nc1ccccc1Cl)NC1CCC(CN2CCC(c3c[nH]c4ccccc34)CC2)CC1 (centres undefined) | 31% and 34% | 32% and 37% | 0% and -2% | 98% (active) and 101% (active) | inactive | inactive | inactive | inactive |
| CC(Cc1ccc(OCCOc2ccccc2)cc1)NCC(O)c1cccc(C(F)(F)F)c1 (centres undefined) | 76% (active) | 16% | -6% | 91% (active) | inactive | inactive | inactive | inactive |
| CCOc1ccc2nccc([C@@H](O)[C@@H]3C[C@@H]4CCN3C[C@@H]4CC)c2c1 | 99% (active) and 51% (active) | 24% and 1% | 2% and -2% | 98% (active) and 99% (active) | inactive | inactive | inactive | inactive |
| O=C(NC1CCN(CCc2c[nH]c3ccc(F)cc23)CC1)c1ncc(-c2ccccc2)[nH]1 | 69% (active) | -3% | -1% | 102% (active) | inactive | inactive | inactive | inactive |
| Cc1ccc(C[C@@H](C)NC[C@H](O)c2cccc(C(F)(F)F)c2)cc1 | 79% (active) and 97% (active) | 10% and 6% | -4% and 1% | 101% (active) and 99% (active) | inactive | inactive | inactive | inactive |
| CN(c1ccc(NC(=O)CCOc2ccccc2)cc1)C1CCN(Cc2cccc(O)c2)CC1 | -1% | 18% | 3% | 89% (active) | inactive | inactive | inactive | inactive |
| CC(C)CNCc1ccc(-c2cccc(CN(C(=O)CCC3CCCC3)C3CCN(Cc4ccccc4)CC3)c2)cc1 | 92% (active) | 62% (active) | -7% | 101% (active) | inactive | inactive | inactive | inactive |
| CC[C@H]1CN2CC[C@H]1C[C@H]2[C@H](O)c1cc(-c2ccc(OC(F)(F)F)cc2)nc2ccc(OC)cc12 | 99% (active) | 24% | 0% | 98% (active) | inactive | inactive | inactive | inactive |
| CN1CC=C(C=Cc2c[nH]c3ccccc23)CC1 | 64% (active) | 14% | -1% | 86% (active) | inactive | inactive | inactive | inactive |
| CN(C)CCCn1cc(C(=O)OC2C[C@H]3CC[C@@H](C2)N3C)c2cc(-c3ccccc3)ccc21 (some centres undefined) | 96% (active) | 97% (active) | 0% | 97% (active) | inactive | inactive | inactive | inactive |
| CC[C@H]1CN2CC[C@@H]1C[C@H]2[C@H](O)c1cc(-c2c(C)noc2C)nc2ccc(OC)cc12 | 98% (active) | 4% | -1% | 100% (active) | inactive | inactive | inactive | inactive |

| SMILES | growth inhibition [1] | inhibition [2] | inhibition [3] | growth inhibition [4] | outcome [5] | outcome [6] | outcome [7] | outcome [8] |
| --- | --- | --- | --- | --- | --- | --- | --- | --- |
| CC(C)CNCc1ccc(-c2ccc(CN(C(=O)Nc3ccccc3)C3CCN(Cc4ccccc4)CC3)cc2)cc1 | 61% (active) | 27% | -4% | 101% (active) | inactive | inactive | inactive | inactive |
| CCCCOC(C(=O)OCC1CCCN1C)(c1ccccc1)c1ccccc1 (centres undefined) | 2% | 3% | 6% | 100% (active) | inactive | inactive | inactive | inactive |
| CC[C@H]1CN2CC[C@H]1C[C@H]2[C@H](O)c1cc(-c2ccccc2C(F)(F)F)nc2ccc(OC)cc12 | 99% (active) | -4% | -5% | 98% (active) | inactive | inactive | inactive | inactive |
| CN1CCC(O)(c2ccc(Br)cc2)C(C(O)c2ccc(Br)cc2)C1 (centres undefined) | 99% (active) | 28% | -5% | 98% (active) | inactive | inactive | inactive | inactive |
| C[C@H](Cc1ccc(OCCCCCCOc2ccccc2)cc1)NC[C@H](O)c1cccc(Cl)c1 | 99% (active) | 21% | 7% | 93% (active) | inactive | inactive | inactive | inactive |
| Cc1ccccc1CNCC(O)c1cccc(C(F)(F)F)c1 (centres undefined) | 77% (active) | 5% | -4% | 99% (active) | inactive | inactive | inactive | inactive |
| O=C(CNC1CCCCC1)c1ccc(O)c(O)c1 | 99% (active) | 61% (active) | 4% | 102% (active) | inactive | inactive | inactive | inactive |
| COc1ccc(C(=O)[C@H]2C[C@@H]2CN2CC=C(c3c[nH]c4cccc(Br)c34)CC2)cc1 | 67% (active) | 32% | -3% | 88% (active) | inactive | inactive | inactive | inactive |
| CC(C)C[C@H](Nc1ccc(C#N)c2ccccc12)C(=O)N[C@@H]1CCCc2ccccc21 | 100% (active) | 38% | 10% | 99% (active) | inactive | inactive | inactive | inactive |
| O=C(/C=C/C=C/c1ccccc1)NC1CCC(CN2CCC(c3c[nH]c4ccccc34)CC2)CC1 (centres undefined) | 66% (active) | 49% | 7% | 100% (active) | inactive | inactive | inactive | inactive |
| O=C(Cc1c(-c2ccccc2)[nH]c2ccccc12)NC1CCC(CN2CCC(c3c[nH]c4ccccc34)CC2)CC1 (centres undefined) | 75% (active) | 31% | 1% | 103% (active) | inactive | inactive | inactive | inactive |
| CC[C@H]1CN2CC[C@@H]1C[C@H]2[C@H](O)c1cc(-c2cc(Cl)cc(Cl)c2)nc2ccc(OC)cc12 | 97% (active) | 0% | -1% | 99% (active) | inactive | inactive | inactive | inactive |
| CCCCCCCc1cc(=O)c2ccccc2[nH]1 | 94% (active) | 5% | 1% | 96% (active) | inactive | inactive | inactive | inactive |
| Cc1[nH]c2ccccc2c1C1=CCN(CCCCCC23CCCc4cccc(c42)NC3=O)CC1 (centres undefined) | 91% (active) | 11% | 5% | 94% (active) | inactive | inactive | inactive | inactive |
| CC[C@H]1CN2CC[C@H]1C[C@H]2[C@H](O)c1ccnc2ccc(O)cc12 | 2% | 11% | -3% | 99% (active) | inactive | inactive | inactive | inactive |
| CCN(CC)CCN1C(=O)C(O)(c2ccccc2Cl)c2c1cc(C#N)cc2C(F)(F)F (centres undefined) | 19% | 21% | -1% | 88% (active) | inactive | inactive | inactive | inactive |
| COCCNCc1cccc(-c2ccc(CN(C(=O)Nc3ccccc3)C3CCN(Cc4ccccc4)CC3)cc2)c1 | 45% | 25% | -4% | 101% (active) | inactive | inactive | inactive | inactive |
| O=C(/C=C/c1ccc(Cl)c(Cl)c1)Nc1cccc(CN2CCC(c3c[nH]c4ccccc34)CC2)c1 | 91% (active) | 15% | 0% | 99% (active) | inactive | inactive | inactive | inactive |
| O=C(/C=C/c1ccc(Cl)c(Cl)c1)NC1CCC(N2CCC(c3c[nH]c4ccc(O)cc34)CC2)CC1 (centres undefined) | 16% | 10% | -9% | 97% (active) | inactive | inactive | inactive | inactive |
